DT40 TDP1 no CPT = qHTS for Inhibitors of human tyrosyl-DNA phosphodiesterase 1 (TDP1): qHTS in cells in absence of CPT; DT40 Tdp1-/- hTDP1 cells, no CPT, ATP luminescence, 48 h; Potency, µM (series often up to 46.2 µM), inactives show at the highest dose activity change, negative = growth inhibition, hits mostly inhibitors; 420,000 compounds, 15% hits; note: potency is the fitted concentration of half-maximal effect; % is set by controls: 0 for no effect and ±100 for the full control effect; nearly all actives have a fitted effect of over 55% in size
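Chicken DT40 Tdp1-/- cells complemented with human TDP1, screened without camptothecin (DMSO vehicle only), 400 cells/well. Compounds pin-transferred, cells incubated at 37 °C for at least 48 hr. Growth read as ATP-dependent luminescence (CellTiter-Glo, 30 min at RT).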
S-ASM inh = human S-ASM enzyme inhibition; P17405; placental ASM, HMU-PC fluorogenic substrate, 60 min; Potency, µM (highest dose often 57.5 µM), for inactives: at the top dose activity change, negative = inhibition, actives largely listed as inhibitors; 340,000 compounds, 0.006% hits; AID 504937; note: potency is the fitted concentration of half-maximal effect
Target sequence (P17405 47-631 limits assumed): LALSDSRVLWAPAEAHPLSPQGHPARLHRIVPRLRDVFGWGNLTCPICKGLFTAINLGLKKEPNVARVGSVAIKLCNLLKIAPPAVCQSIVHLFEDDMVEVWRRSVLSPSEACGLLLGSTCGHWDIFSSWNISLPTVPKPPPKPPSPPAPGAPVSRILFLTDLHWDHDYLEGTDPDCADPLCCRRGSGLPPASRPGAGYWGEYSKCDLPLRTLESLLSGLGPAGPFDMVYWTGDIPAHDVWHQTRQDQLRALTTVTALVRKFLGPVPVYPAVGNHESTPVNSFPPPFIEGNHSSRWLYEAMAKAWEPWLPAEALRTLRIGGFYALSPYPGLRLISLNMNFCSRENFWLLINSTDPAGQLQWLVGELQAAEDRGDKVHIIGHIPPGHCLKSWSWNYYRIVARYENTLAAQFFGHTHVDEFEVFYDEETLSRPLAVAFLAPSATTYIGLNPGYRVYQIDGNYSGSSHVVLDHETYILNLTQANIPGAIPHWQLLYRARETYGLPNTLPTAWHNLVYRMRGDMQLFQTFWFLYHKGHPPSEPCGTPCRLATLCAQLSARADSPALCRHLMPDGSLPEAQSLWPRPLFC
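qHTS format. ASM enzyme prepared from human placenta hydrolyses the fluorogenic substrate HMU-PC0 (9 uM final) over 60 min at 37 °C after a 10 min compound preincubation.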
DT40 TDP1 CPT = DT40-hTDP1 cell growth loss with CPT; chicken DT40 Tdp1-/-;hTDP1 cells + 20 nM CPT, ATP luminescence, 48 h; Potency, µM (top dose mostly 46.2 µM), for the others: top-dose activity change, negative = growth inhibition, actives largely listed as inhibitors; 420,000 compounds, 12% hits; AID 686979; note: potency is the fitted concentration of half-maximal effect; % is set by controls: 0 for no effect and ±100 for the full control effect; nearly all actives have a fitted effect of over 55% in size
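Chicken DT40 Tdp1-/- cells complemented with human TDP1, 400 cells/well, exposed to compounds plus 20 nM camptothecin for at least 48 h at 37 C; viability read as ATP content by CellTiter-Glo luminescence.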
IL-1B inflam inh = blocks inflammasome-driven IL-1 beta release | THP-1 LPS/ATP IL-1B secretion, AlphaLISA, 16 h; hits give low values | activity change, % at 57.5 µM | 360,000 compounds, 4.7% hits; in the data active = activity change below about -50%; inconclusive = mostly about -30% to -49%; note: % is set by controls: 0 for no effect and ±100 for the full control effect
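Secreted IL-1B measured by AlphaLISA bead assay after 16 h compound exposure of THP-1 cells; compounds (final up to 57.5 uM) added 1 h before LPS (250 ng/mL) and ATP (1.25 mM) stimulation; lower signal means less secretion.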
TGFb inhibitor = TGF-b pathway inhibition; HepG2 CAGA-GFP TGF-b/SMAD3 reporter, GFP fluorescence, 18 h; TGF-beta stimulated, 500 pg/mL final; Potency, µM (doses to about 46.1 µM), for inactives: at the highest dose activity, negative = inhibition, hits mostly inhibitors; 410,000 compounds, 1.2% hits; AID 588855; note: potency is the fitted concentration of half-maximal effect; % is set by controls: 0 for no effect and ±100 for the full control effect; nearly all actives have a fitted effect of over 65% in size
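HEPG2 CAGA-GFP cells (1000/well, DMEM with 1% FBS) were pre-incubated 2 h at 37 degrees C, given compound by pin tool, then stimulated with TGF-beta at 500 pg/mL final for 18 h before per-cell GFP fluorescence imaging.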
HepG2 tox = counter-screen for TGF-b inhibitors: cytotoxicity in HepG2 cells; HepG2 CAGA-GFP viability, ATP luminescence, 18 h; AID 588856; 410,000 compounds, 0.76% hits; Potency, µM (titrated, usually from 46.1 µM), without a hit: top-dose activity change, negative = cytotoxicity, hits mostly cytotoxic; note: potency is the fitted concentration of half-maximal effect
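HepG2 CAGA-GFP cells (1000/well, DMEM with 1% FBS) received compound, then TGF-beta at 500 pg/mL final, and were incubated 18 hours at 37 degrees C. Viability was read by CellTiter-Glo luminescence. Media-only wells were set as complete cell-killing and DMSO as no toxicity.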
An asterisk follows results filed as active; i = inactive; u = inconclusive; x = no result given. Rows were chosen to be rich in hits. Some 19% of all compounds tested hit in one or more screens of this group. Unless noted, calls come from the whole dose curve; as a rule, active = well fitted curve in the direction sought with a large enough effect; inconclusive = small, poorly fitted or top-dose-only effect, or another doubt; inactive = no such curve, though single readings can be large; an effect the other way counts as inactive or inconclusive.

SMILES	DT40 TDP1 no CPT	S-ASM inh	DT40 TDP1 CPT	IL-1B inflam inh	TGFb inhibitor	HepG2 tox
CCc1ccc2c(c1)C1(NN=C(c3ccc(C)cc3)S1)C(=O)N2 (stereo unspecified)	8.2µM*	u	16µM*	-100*	16µM*	-95%
Cc1onc(-c2ccccc2)c1C(=O)N/N=C/c1ccccc1OC(C)C	-22%	-3%	-22%	u	-2%	6%
CCN1CCCc2cc(CN(CCN3CCOCC3)C(=S)Nc3cccc(Cl)c3)ccc21	13µM*	-4%	16µM*	u	-29%	-9%
COc1ccc(C(=O)COC(=O)C2CCCN2C(=O)C23CC4CC(CC(C4)C2)C3)cc1 (stereo unspecified)	-24%	0%	23µM*	1	u	5%
O=C(Cn1c(=O)oc2ccccc21)NCCc1ccccc1	-16%	2%	2%	-15	12%	2%
C=CCOC(=O)C1=C[C@H](c2cn(C(C)=O)c3ccccc23)C[C@H](OCc2ccc(CO)cc2)O1	21µM*	-3%	u	18	7%	-19%
Cc1nc(C)n(CC(=O)NCC2Cc3cc(-c4cccc(OC(F)(F)F)c4)ccc3O2)n1 (stereo unspecified)	0.018µM*	x	-91%	x	x	x
COc1cc(NC(=O)Cc2cccc3ccccc23)c(C(=O)O)cc1OC	18%	10%	-15%	11	7%	13%
CCOC(=O)Cc1c[nH]c(=S)[nH]c1=O	-25%	0%	-5%	21	4%	-3%
O=C1OCC(CO)(CO)N=C1NNc1ccc(Cl)c(Cl)c1	-6%	-17%	-6%	-12	13%	3%
Cc1cc2oc(C(=O)N(Cc3ccc(N(C)C)cc3)CC3CCCO3)c(C)c2cc1Cl (stereo unspecified)	18µM*	x	u	x	2%	-2%
CCCCCCSc1cccc(-c2nc3ccccn3c2NCc2ccccc2)c1	16µM*	258%	16µM*	-30	u	-29%
Cc1ccc(CSc2ncn(-c3ccccc3)n2)cc1	-20%	-1%	-14%	11	-3%	-26%
COc1cccc2c1C(=O)/C(=C/c1ccc(N(C)C)cc1)C2	u	x	u	x	-3%	-35%
C/C(=N\NC(=O)c1ccc(N/N=C(\C)c2ccc(O)cc2)cc1)c1ccc(O)cc1	8.2µM*	91%	21µM*	-25	13µM*	11µM*
O=C(COc1ccc(Cl)cc1)Nc1sc2c(c1C(=O)Nc1cccc(Cl)c1)CCCC2	7.3µM*	x	18µM*	x	-1%	-1%
CCn1c(=O)c(=O)n(CC)c2cc(N3CCCCC3)c(NC(=O)c3ccc(OC)c(OC)c3)cc21	9.2µM*	x	13µM*	x	1%	-12%
O=[N+]([O-])c1ccc(/C=N/Nc2ccc3ccccc3c2)o1	-30%	u	u	-9	-24%	3%
CCOc1ccccc1-n1ccn(CC(=O)Nc2ccc(Br)cc2F)c(=O)c1=O	u	-3%	-25%	-8	-7%	-1%
O=C(c1ccccc1C(=O)N1CCN(c2ccccc2)CC1)N1CCN(c2ccccc2)CC1	u	0%	u	-5	-7%	6%
CC1(C)Cc2c(sc(NC(=O)c3ccc4ncsc4c3)c2C(N)=O)C(C)(C)N1	u	19%	u	-215*	u	-37%
CCOC(=O)c1c(C)[nH]c(CCC(=O)Nc2cc(Cl)ccc2OC)c1C	21µM*	x	18µM*	x	u	-12%
COc1cc(C(=O)N/N=C/c2cn(Cc3ccccc3)c3ccccc23)ccc1O	-21%	-12%	u	i	-19%	-6%
Cc1ccc(C)c(N2CCN(C(=O)Cn3cnc4sc(C)c(S(=O)(=O)N5CCN(c6ncccn6)CC5)c4c3=O)CC2)c1	9.2µM*	x	18µM*	x	-14%	-8%
Cc1cccc(N2CCN(C(=O)CCS(=O)(=O)c3ccc4c(c3)NC(=O)CO4)CC2)c1C	u	-2%	u	-11	-23%	-5%
SMILES	DT40 TDP1 no CPT	S-ASM inh	DT40 TDP1 CPT	IL-1B inflam inh	TGFb inhibitor	HepG2 tox
COc1ccc([C@H]2CN(c3ccc(OC)cc3)C(=O)[C@@H]2CC(=O)Nc2ccccc2)cc1	13µM*	x	-17%	u	10%	-28%
CCOc1cc(-c2noc(N)c2C(=O)OC)cc(OCC)c1OCC	u	3%	-13%	-106*	-2%	5%
O=C(CN1CCN(c2ccccn2)CC1)Nc1cccc(Br)c1	-18%	-3%	5%	-29	-23%	-24%
CCc1ccc(NC(=O)Nc2ccsc2C(=O)OC)cc1	-14%	-21%	-18%	-13	0%	-19%
O=C(NNC(=S)Nc1ccccc1)c1cccc(Br)c1	-25%	2%	-12%	32	u	-26%
COc1ccc(OCCNc2cc(N3CCOCC3)ccc2[N+](=O)[O-])cc1	u	u	u	-17	-1%	-18%
CCC(=O)c1ccc(OCC(O)CNCCc2ccc(Cl)cc2)cc1 (stereo unspecified)	u	-1%	u	u	u	-107%
COC(=O)c1sc(-c2ccccc2)cc1NC(=O)Nc1ccc(F)cc1	u	x	u	x	u	-8%
CCOC(=O)C1=C(C)Nc2ccccc2N=C1N	11%	-3%	-2%	4	1%	6%
CCN(CC)S(=O)(=O)c1ccc(C)c(NC(=O)CSc2ncc(C(F)(F)F)cc2Cl)c1	23µM*	-1%	u	-13	u	-36%
O=C(N/N=C/c1ccc2c(c1)OCO2)C1CC1	-4%	1%	-8%	-19	-6%	-3%
CC(C)C(=O)Nc1c(-c2ccccc2F)c(=O)c2ccccc2n1C	9%	3%	3%	17	17%	10%
CCN(CC)C(=O)CSc1nc(-c2ccccc2F)nc2c1Cc1c(CO)cnc(C)c1O2	4.6µM*	x	3.7µM*	x	3%	2%
Cc1ccc(Cl)cc1N1CCN(C(=O)c2cc3c(-c4ccccc4F)nn(C)c3s2)CC1	15µM*	x	u	x	1%	7%
O=C1CC(C(=O)Nc2cccc(F)c2)n2ncnc2N1 (stereo unspecified)	1%	3%	14%	-14	0%	6%
CCN1CCN(c2c(C(=O)c3ccc(OC)cc3)cnc3ccccc23)CC1	-18%	0%	-15%	-18	3%	-7%
Cc1cccc(C)c1NC(=O)C1(C)CCC(=O)N1CCCn1ccnc1 (stereo unspecified)	17%	x	5%	20	-6%	-2%

Assay outcomes as filed in PubChem BioAssay.
